An excerpt weighted towards active compounds, which were near 19% of everything screened.
TGFb SMAD3 inh = inhibitors of TGF-b signaling. HepG2 CAGA-GFP TGF-b/SMAD3 reporter, GFP fluorescence, 18 h; TGF-beta stimulated, 500 pg/mL final. Potency, µM (highest dose often 46.1 µM), for the others: top-dose activity, negative = inhibition, actives largely listed as inhibitors. 1.2% of 410,000 active; also: potency is read from the fitted curve at half-maximal effect; % is scaled to controls: 0 for no effect and ±100 for the full control effect; nearly all actives have a fitted effect of over 65% in size
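Read-out: total well GFP (ex488/em500-530) summed from mean per-cell fluorescence. Cells: HEPG2 CAGA-GFP, 1% FBS DMEM, 18 h at 37 degrees C with 500 pg/mL final TGF-beta. Unstimulated wells served as the full-inhibition control; stimulated DMSO wells = 0%.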
IL1B secr inh = inflammasome signaling inhibition, IL-1 beta readout; activity change, % at 57.5 µM; AID 743279; THP-1 LPS/ATP IL-1B secretion, AlphaLISA, 16 h; active compounds read low; 4.7% of 360,000 active; in the data active = activity change below about -50%; inconclusive = mostly about -30% to -49%; also: % is scaled to controls: 0 for no effect and ±100 for the full control effect
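Secreted IL-1B measured by AlphaLISA bead assay after 16 h compound exposure of THP-1 cells; compounds (final up to 57.5 uM) added 1 h before LPS (250 ng/mL) and ATP (1.25 mM) stimulation; lower signal means less secretion.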
HepG2 tox = counter-screen for TGF-b inhibitors: cytotoxicity in HepG2 cells; 0.76% of 410,000 active; Potency, µM (doses to about 46.1 µM), for inactives: at the top dose activity change, negative = cytotoxicity, actives largely listed as cytotoxic; AID 588856; HepG2 CAGA-GFP viability, ATP luminescence, 18 h; also: potency is read from the fitted curve at half-maximal effect
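HepG2 CAGA-GFP cells (1000/well, DMEM with 1% FBS) received compound, then TGF-beta at 500 pg/mL final, and were incubated 18 hours at 37 degrees C. Viability was read by CellTiter-Glo luminescence. Media-only wells were set as complete cell-killing and DMSO as no toxicity.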
DT40 TDP1 no CPT = qHTS for Inhibitors of human tyrosyl-DNA phosphodiesterase 1 (TDP1): qHTS in cells in absence of CPT | DT40 Tdp1-/- hTDP1 cells, no CPT, ATP luminescence, 48 h | Potency, µM (highest dose often 46.2 µM), without a hit: at the top dose activity change, negative = growth inhibition, most hits filed as inhibitors | 15% of 420,000 active | AID 686978, 2013; also: potency is read from the fitted curve at half-maximal effect; % is scaled to controls: 0 for no effect and ±100 for the full control effect; nearly all actives have a fitted effect of over 55% in size
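Cells were dispensed at 400 per well, compounds added by pin tool, plates incubated ≥48 hr at 37 °C, then CellTiter-Glo added for 30 min at room temperature before luminescence reading. Line: DT40 Tdp1-/- complemented with hTDP1; camptothecin omitted.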
S-ASM inh = blocks human secretory acid sphingomyelinase. P17405. placental ASM, HMU-PC fluorogenic substrate, 60 min. Potency, µM (titrated, usually from 57.5 µM), for the others: at the top dose activity change, negative = inhibition, actives largely listed as inhibitors. 0.006% of 340,000 active; also: potency is read from the fitted curve at half-maximal effect
Target sequence (P17405 47-631 limits assumed): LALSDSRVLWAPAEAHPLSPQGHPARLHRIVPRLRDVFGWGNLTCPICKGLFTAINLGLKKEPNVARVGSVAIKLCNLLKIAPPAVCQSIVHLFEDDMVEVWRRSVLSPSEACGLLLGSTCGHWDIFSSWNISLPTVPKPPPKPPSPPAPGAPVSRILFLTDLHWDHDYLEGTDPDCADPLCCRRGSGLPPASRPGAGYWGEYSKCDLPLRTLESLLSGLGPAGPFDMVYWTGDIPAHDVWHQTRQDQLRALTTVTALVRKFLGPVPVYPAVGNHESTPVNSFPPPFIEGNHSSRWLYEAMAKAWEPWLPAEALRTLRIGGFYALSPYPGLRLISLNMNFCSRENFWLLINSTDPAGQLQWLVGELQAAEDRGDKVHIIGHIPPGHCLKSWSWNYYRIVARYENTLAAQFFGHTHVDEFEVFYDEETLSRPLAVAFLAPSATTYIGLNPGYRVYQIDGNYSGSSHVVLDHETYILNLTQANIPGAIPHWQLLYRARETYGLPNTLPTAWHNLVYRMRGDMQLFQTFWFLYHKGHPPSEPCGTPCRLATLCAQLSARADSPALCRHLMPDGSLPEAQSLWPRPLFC
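Human placenta-derived ASM preincubated with compound 10 min at room temperature, then reacted with 9 uM (final) fluorogenic HMU-PC substrate for 60 min at 37 C. Stop solution raises pH to 10; fluorescence read at Ex 386/Em 447 nm.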
TDP1 cell CPT = growth inhibition of DT40 Tdp1-/-;hTDP1 cells with camptothecin (screen for TDP1 inhibitors). chicken DT40 Tdp1-/-;hTDP1 cells + 20 nM CPT, ATP luminescence, 48 h. 12% of 420,000 active. Potency, µM (top dose mostly 46.2 µM), inactives show at the highest dose activity change, negative = growth inhibition, actives largely listed as inhibitors. AID 686979; also: potency is read from the fitted curve at half-maximal effect; % is scaled to controls: 0 for no effect and ±100 for the full control effect; nearly all actives have a fitted effect of over 55% in size
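Chicken DT40 Tdp1-/- cells stably complemented with human TDP1 were seeded at 400 cells/well in medium containing 20 nM camptothecin, exposed to pin-transferred compounds, and grown at 37 °C for at least 48 hr. Viability was read as ATP luminescence.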
* marks the source's active call; other numbers are inactive results. Unless noted, calls follow the shape of the dose curve; as a rule, active = well fitted curve in the direction sought with a large enough effect; inconclusive = small, poorly fitted or top-dose-only effect, or another doubt; inactive = no such curve, though single readings can be large; an effect the other way counts as inactive or inconclusive.

Screening Cc1nccn1CCN(C)Cc1cn(Cc2ccccc2)nc1-c1ccc2c(c1)OCO2 returned TGFb SMAD3 inh -2.5%, IL1B secr inh -9.9, HepG2 tox -8.1%, DT40 TDP1 no CPT inconclusive, S-ASM inh 1.3% and TDP1 cell CPT inconclusive.
For CCN(CC)c1ccc(NC(=O)Cn2nc(C)n3cccc3c2=O)c(C)c1 the results were TGFb SMAD3 inh 52.3%, HepG2 tox 9.5%, DT40 TDP1 no CPT 18.4µM* and TDP1 cell CPT 14.6µM*.
`CCOC(=O)c1cnc2cc(-c3ccc(C)cc3)nn2c1C` gave TGFb SMAD3 inh 4.2%, IL1B secr inh 2.0, HepG2 tox 4.4%, DT40 TDP1 no CPT -19.0% and TDP1 cell CPT -20.7%.
`COC(=O)c1scc(-c2ccc(C)cc2)c1S(=O)(=O)Nc1cccc(Cl)c1C` gave TGFb SMAD3 inh inconclusive, HepG2 tox -37.8%, DT40 TDP1 no CPT inconclusive and TDP1 cell CPT inconclusive.
For O=C(Nc1nc2ccccc2[nH]1)Nc1ccccc1F the results were TGFb SMAD3 inh -4.4%, IL1B secr inh -8.3, HepG2 tox -45.4%, DT40 TDP1 no CPT inconclusive, S-ASM inh 0.4% and TDP1 cell CPT -11.5%.
For CC(C)CN1C(=O)C(=O)N(CC(=O)c2ccc[nH]2)C1=O the results were TGFb SMAD3 inh 4.4%, IL1B secr inh -6.5, HepG2 tox -6.1%, DT40 TDP1 no CPT 0.6%, S-ASM inh 0.8% and TDP1 cell CPT -1.8%.
CCOc1ccc(-c2cccc(NS(=O)(=O)c3c(C)cc(C)cc3C)c2)nn1 was read as TGFb SMAD3 inh 20µM*, HepG2 tox -36.7%, DT40 TDP1 no CPT 23.1µM* and TDP1 cell CPT inconclusive.
`COc1ccc(Br)cc1/C(C)=N/NC1=NCCN1` gave TGFb SMAD3 inh inconclusive, IL1B secr inh -76.2*, HepG2 tox -30.8%, DT40 TDP1 no CPT 14.6µM*, S-ASM inh 3.7% and TDP1 cell CPT 8.2µM*.
Screening OC(c1ccccc1)c1ncc(-c2ccc(Oc3ccccc3)cc2)[nH]1 (configuration not stated) returned TGFb SMAD3 inh inconclusive, IL1B secr inh -3.6, HepG2 tox -39.6%, DT40 TDP1 no CPT 18.4µM* and TDP1 cell CPT 23.1µM*.
Screening O=C(/C=C/c1ccccc1Cl)NCCCn1ccnc1 returned TGFb SMAD3 inh -9.9%, IL1B secr inh 5.5, HepG2 tox -49.6%, DT40 TDP1 no CPT -6.7%, S-ASM inh -2.7% and TDP1 cell CPT -6.2%.
CCOC(=O)c1cnc2ccccc2c1Nc1cccc(C(=O)O)c1 was read as TGFb SMAD3 inh -4.4%, IL1B secr inh 34.8, HepG2 tox 0.0%, DT40 TDP1 no CPT -3.2%, S-ASM inh -3.8% and TDP1 cell CPT 2.0%.
Screening Cn1c(=O)c(-c2cccs2)nc2cnc(N3CCOCC3)nc21 returned DT40 TDP1 no CPT 27.4% and TDP1 cell CPT 9.4%.
Screening CC(=O)Nc1ccc(Nc2nc3ccc(Cl)cc3n3cnnc23)cc1 returned HepG2 tox 4.7%, DT40 TDP1 no CPT -11.4% and TDP1 cell CPT 5.8%.
Screening O=S1(=O)[C@H]2C[C@H](CO)O[C@@]2(CO)CN1Cc1ccc(-c2cccc(Cl)c2)cc1 returned TGFb SMAD3 inh inconclusive, IL1B secr inh -6.2, HepG2 tox -30.8%, DT40 TDP1 no CPT inconclusive, S-ASM inh -2.6% and TDP1 cell CPT 20.6µM*.
Screening CN(C)CCCNS(=O)(=O)c1ccc(NC2CCCCCC2)c([N+](=O)[O-])c1 returned TGFb SMAD3 inh 22.4µM*, IL1B secr inh -71.5*, HepG2 tox -171.3%, DT40 TDP1 no CPT 2.31µM*, S-ASM inh -9.9% and TDP1 cell CPT 2.91µM*.
Screening O=C(COc1ccccc1F)Nc1ccc2nc(SCC(=O)N3CCCC3)sc2c1 returned TGFb SMAD3 inh 0.0%, HepG2 tox -30.2%, DT40 TDP1 no CPT 13µM* and TDP1 cell CPT inconclusive.
`CC(=O)Nc1nnc(SCC(=O)N2C(C)CCCC2C)s1` (configuration not stated) gave TGFb SMAD3 inh -29.2%, IL1B secr inh -7.5, HepG2 tox -14.3%, DT40 TDP1 no CPT -4.5%, S-ASM inh 3.5% and TDP1 cell CPT -0.9%.
For COc1ccc(C(=O)NCCNc2nc3cc(C)cc(C)c3cc2C#N)c(OC)c1 the results were IL1B secr inh 0.0, DT40 TDP1 no CPT inconclusive and TDP1 cell CPT inconclusive.
`COc1ccc(C(=O)NCc2ccc3c(c2)CCN3C(C)=O)cc1OC` gave TGFb SMAD3 inh 32.1%, HepG2 tox -9.5%, DT40 TDP1 no CPT -13.3% and TDP1 cell CPT 13.6%.
Screening COC1CCN(Cc2cn(Cc3ccccc3)nc2-c2cc3ccccc3o2)CC1 returned TGFb SMAD3 inh inconclusive, IL1B secr inh inconclusive, HepG2 tox -20.2%, DT40 TDP1 no CPT 25.9µM*, S-ASM inh 2.4% and TDP1 cell CPT inconclusive.
CCOc1ccc(Nc2nc(Cc3nnc(SCC(=O)NC4CCCCC4)n3C)cs2)cc1 was read as TGFb SMAD3 inh 0.0%, IL1B secr inh -8.5, HepG2 tox 1.5%, DT40 TDP1 no CPT -8.9%, S-ASM inh -2.9% and TDP1 cell CPT -1.6%.
`Cc1cccc(-c2cnc(C(O)Cc3ccccc3)[nH]2)c1` (configuration not stated) gave TGFb SMAD3 inh -4.8%, IL1B secr inh 4.4, HepG2 tox -17.2%, DT40 TDP1 no CPT inconclusive and TDP1 cell CPT 16.4µM*.
For CCOC(=O)c1c(NC(=O)CN2CCN(C(=O)c3ccco3)CC2)sc(C(N)=O)c1C the results were TGFb SMAD3 inh 11.7%, IL1B secr inh -11.1, HepG2 tox 1.0%, DT40 TDP1 no CPT 18.4µM*, S-ASM inh 2.1% and TDP1 cell CPT -28.2%.
Screening Cc1ccc(OCc2ccc(C(=O)N3CCOCC3)cc2)cc1C returned TGFb SMAD3 inh -6.0%, IL1B secr inh -0.7, HepG2 tox -11.3%, DT40 TDP1 no CPT 20.6µM*, S-ASM inh -1.6% and TDP1 cell CPT 16.4µM*.
